Source: PubChem
CHX counter – counter-screen hit for Shiga toxin inhibitors, cycloheximide; cell reporter, cycloheximide protein synthesis inhibition counterscreen; actives 12% (n = 300,000); max response, %; AID 2314; in the data active means max response mostly above about 13%, no sharp cut-off; inactive means mostly below about 14%; further: read at 38.3 µM for the half of the compounds with a filed dose
Pf growth 96h – P. falciparum growth inhibition at 96 hours. P. falciparum luciferase reporter growth, 96 h. AID 504834. Potency, µM (top dose mostly 28.7 µM), most hits filed as inhibitors. actives 6.9% (n = 320,000); active means well fitted inhibition curve with a large enough effect; inconclusive means small, poorly fitted or top-dose-only effect, or another doubt; inactive means no such curve, though single readings can be large or run the other way
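Readout is luminescence from an integrated firefly luciferase in P. falciparum. Red cells, 2% hematocrit and 0.05% parasitemia final, were cultured with compound through two parasite generations (96 hours) at 37 C, 5% CO2.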
NS1 function inh – inhibitors of influenza NS1 protein function | Potency, µM (top dose mostly 46.1 µM) | actives 0.4% (n = 270,000) | AID 2326; further: actives are rising curves; nearly all actives have a fitted effect of over 50% in size
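S. cerevisiae expressing influenza A NS1, grown in glucose, washed, then diluted 1:100 into pH 6.0 -URA galactose medium with 23 nl compound. Growth recovery read as OD600; NS1-free strain serves as control.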
Pf growth 48h – P. falciparum growth inhibition at 48 hours (one generation); P. falciparum luciferase growth in erythrocytes, 48 h; Potency, µM (series often up to 28.7 µM), most hits filed as inhibitors; actives 5.9% (n = 310,000); active means well fitted inhibition curve with a large enough effect; inconclusive means small, poorly fitted or top-dose-only effect, or another doubt; inactive means no such curve, though single readings can be large or run the other way
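In quantitative HTS format, infected erythrocytes bearing luciferase-reporter parasites were treated for a single generation at 37 C. Luminescence after adding detection reagent served as the growth measure.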
SARS PLP yeast – SARS-CoV PLP inhibition in yeast; S. cerevisiae expressing SARS-CoV PLpro, growth rescue; Potency, µM (doses to about 32.9 µM), actives largely listed as activators; actives 0.19% (n = 330,000); AID 485353; further: nearly all actives have a fitted effect of over 55% in size
Shiga toxin inh – inhibitors of Shiga toxin in Vero cells | Vero cells, Shiga toxin protein synthesis inhibition reporter | inhibition, % at 38.7 µM | actives 9.2% (n = 290,000) | AID 2315; in the data active means inhibition mostly above about 28%, no sharp cut-off; inactive means mostly below about 43%
Hits are given with their value; i = inactive; ? = inconclusive; nt = no result shown; [ ] = another dose, or the depositor's remark. Sampled rows, rich in hits. Any-hit rate of the full collection: about 21%. Unless noted, the call rests on the fitted dose curve.

SMILES | CHX counter | Pf growth 96h | NS1 function inh | Pf growth 48h | SARS PLP yeast | Shiga toxin inh
O=C(CSc1ncn[nH]1)Nc1ccc(Cl)c(S(=O)(=O)N2CCOCC2)c1 | i | i | nt | ? | i | i
CC(=O)N1CCOc2ccc(S(=O)(=O)NCCc3cccc(C)c3)cc21 | i | 10µM | i | i | i | i
CCCCCCN(C(=O)CCCCCN1C(=O)NC(c2ccc([N+](=O)[O-])cc2)C(C(=O)OCc2ccccc2)=C1C)C(C(=O)NCCCC)c1ccc(OCC(=O)OC)c(C(=O)OC)c1 (configuration not stated) | i | 3.3µM | i | 1.9µM | i | i
COCCCNC(=O)c1ccc2c3c(onc13)-c1ccccc1C2=O | 35 | i | i | i | i | 69
NS(=O)(=O)c1ccc(N=Nc2c(O)[nH]c(=S)[nH]c2=O)cc1 | i | ? | i | ? | i | i
CC(=O)N1N=C(c2ccccc2)CC1c1ccc(F)cc1 (configuration not stated) | i | i | i | i | i | nt
Nc1ncc(P(=S)(N2CCOCC2)N2CCOCC2)s1 | i | i | i | i | i | i
COc1cc(OC)c2c(C)c(Cl)c(=O)oc2c1 | i | 10µM | i | i | i | i
CN(C)C1=NC[C@H](Cc2ccccc2)N1CCCC1CCCCC1 | nt | 5.2µM | nt | 7.4µM | i | nt
O=C(CSc1nc(Nc2ccccc2)nc(N2CCOCC2)n1)Nc1cccc([N+](=O)[O-])c1 | i | ? | i | ? | i | i
COc1ccc(NC(=O)COC(=O)c2cc(SC)ccc2Cl)c(OC)c1 | i | i | i | i | i | i
COc1cccc(-c2c(C(=O)N/N=C/c3sccc3C)nnn2-c2nonc2N)c1 | i | ? | i | ? | i | i
Cc1nc2c(-c3ccccc3)cnn2c(N)c1-c1ccccc1 | i | i | i | i | i | i
CCO[C@H]1OC(C(=O)N2CCN(C)CC2)=C[C@@H](c2ccc(Br)cc2)[C@@H]1CCCO | i | i | i | i | i | i
CCCC(=O)NC(Nc1cc(C(F)(F)F)ccc1Cl)C(Cl)(Cl)Cl (configuration not stated) | i | ? | i | 12µM | i | i
O=C1Nc2ccc(Br)cc2C1(O)c1ccc(F)cc1 (configuration not stated) | i | i | i | ? | i | i
O=c1cc(CN2CCCc3ccccc32)nc2sccn12 | 24 | i | i | i | i | i
CCOC(=O)c1c(NC(=O)CSc2nnnn2C)sc(C)c1-c1ccc(C)cc1 | 16 | 2.3µM | i | 8.3µM | i | i
Cc1ccccc1CN1CCN(Cc2ccc3cccc(F)c3n2)CC1CCO (configuration not stated) | i | ? | i | i | i | i
COC(=O)c1sccc1NS(=O)(=O)c1ccccc1[N+](=O)[O-] | nt | i | nt | i | i | nt
CN(CCOC(=O)c1ccco1)Cc1ccccc1 | i | ? | i | nt | i | i
Cc1ccccc1C(=O)N1CCN(c2ccc(NC(=S)NC(=O)c3cccs3)cc2)CC1 | i | i | ? | 9.3µM | i | i
Clc1ccccc1/C=N/N1CCN(Cc2ccccc2)CC1 | i | ? | i | i | i | nt
CC(C)(C)n1cnc2cc(NC(=O)c3cccs3)ccc21 | 33.5 | i | i | i | i | 104.0
CC(=O)c1ccc(Nc2ccc([N+](=O)[O-])c3nonc23)cc1 | 21 | i | i | i | i | nt
SMILES | CHX counter | Pf growth 96h | NS1 function inh | Pf growth 48h | SARS PLP yeast | Shiga toxin inh
CCOC(=O)c1sc(/N=C/c2ccc(O)cc2O)cc1C | 40 | i | i | i | i | 41
CCOC(=O)c1c(NC(=O)C(NCCN(C)C)c2ccccc2)sc2c1CCCC2 (configuration not stated) | i | ? | i | 9.28µM | i | i
O=C(Nc1ccc(S(=O)(=O)N2CCOCC2)cc1)c1cccc(Br)c1 | i | i | i | i | i | i
COc1ccc(S(=O)(=O)N2CCOCC2)cc1NC(=O)CSc1ccc(F)cc1 | nt | ? | nt | i | i | nt
c1ccc(C[C@H]2CN=C(Nc3ccccc3)N2CCCC2CCCC2)cc1 | i | ? | i | ? | i | i
O=C(Nn1c(COc2ccccc2)nc2ccccc2c1=O)C(Cl)(Cl)Cl | i | i | i | i | i | i
CC(=O)c1cccc(N(CC(=O)Nc2ccc(F)cc2F)S(C)(=O)=O)c1 | 30 | i | i | i | nt | 51
CCOC(=O)c1cnc2ccc(C(=O)OC)cc2c1NCCN1CCOCC1 | i | ? | i | i | i | i
